Results filed as inconclusive are left out. Some compounds were tested as several samples or in several runs, with calls that do not always agree. Calls of active or inactive are those of the source. How the source made its calls, unless noted: active means hit-call score of the fitted dose curve at least 0.9, where 1 is the maximum; inactive means score below 0.9.

For assay [1], the target named is human RAR-related Orphan Receptor gamma (RORg), RORC (gene 6097) (UniProt P51449). In words: ATG_RORg_TRANS: Attagene TRANS-FACTORIAL HepG2 Assay for human RAR-related Orphan Receptor gamma (RORg) (AID 2283011; active means hit-call score of the fitted dose curve at least 0.9, where 1 is the maximum). In a few lines: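 First, HepG2 liver cells were transfected with GAL4-UAS-driven reporter constructs and the RORg-Gal4 fusion. Next, they were treated with chemical for 24 h. Finally, reporter mRNA was quantified by RT-PCR and capillary electrophoresis, with upward activity fitted against DMSO.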
human RAR-related Orphan Receptor gamma (RORg), RORC (gene 6097), sequence (P51449 whole entry, looked up, the tested form may be a part): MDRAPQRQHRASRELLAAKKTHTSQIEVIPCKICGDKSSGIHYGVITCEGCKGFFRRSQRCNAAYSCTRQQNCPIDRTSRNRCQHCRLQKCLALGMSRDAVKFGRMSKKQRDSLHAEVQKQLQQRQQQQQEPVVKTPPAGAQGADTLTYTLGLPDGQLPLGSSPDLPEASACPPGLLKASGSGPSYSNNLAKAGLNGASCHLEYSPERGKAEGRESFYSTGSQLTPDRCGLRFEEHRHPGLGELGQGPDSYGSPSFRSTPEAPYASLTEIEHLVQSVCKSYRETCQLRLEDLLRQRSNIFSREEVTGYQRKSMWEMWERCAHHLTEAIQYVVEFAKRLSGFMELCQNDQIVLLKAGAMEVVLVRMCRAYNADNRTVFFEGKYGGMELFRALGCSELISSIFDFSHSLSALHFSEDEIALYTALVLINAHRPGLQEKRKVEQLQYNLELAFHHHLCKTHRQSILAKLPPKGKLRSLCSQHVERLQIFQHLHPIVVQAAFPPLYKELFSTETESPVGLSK

For assay [2], the target named is human Thyroid Receptor alpha (THRa1), THRA (gene 7067) (UniProt P10827). Kind of assay: ATG_THRa1_TRANS: Attagene TRANS-FACTORIAL HepG2 Assay for human Thyroid Receptor alpha (THRa1) (AID 2283014; active means hit-call score of the fitted dose curve at least 0.9, where 1 is the maximum). In a few lines:
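Reporter transcript induction, read by capillary electrophoresis of 6-FAM-labelled RT-PCR products, reflects activity of a transfected THRa1-Gal4 fusion in HepG2 liver cells. Cells were dosed for 24 h; activity was fitted in the positive direction against DMSO.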

For assay [3], the target named is Retinoic acid receptor RXR-alpha (Homo sapiens) (UniProt P19793). In words: ATG_RXRa_TRANS: Attagene TRANS-FACTORIAL HepG2 Assay for human Retinoid X Receptor alpha (RXRa) (AID 2283012; active means hit-call score of the fitted dose curve at least 0.9, where 1 is the maximum). Summed up:
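HepG2 cells transiently transfected with multiplexed GAL4-UAS reporter units and chimeric NR-GAL4 fusions, dosed 24 h. Reporter mRNA measured by RT-PCR, FAM labelling, HpaI digestion and capillary electrophoresis; gain-of-signal fitted relative to DMSO baseline.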

Read-out in assay [4]: Interleukin-1 alpha (IL1a), IL1A (gene 3552)
Kind of assay: BSK_BE3C_IL1a: BioMAP Diversity Plus: BE3C Assay for Interleukin-1 alpha (IL1a) Biomarker Activity (AID 2283016). The conditions noted are these: primary human bronchial epithelial cells; actives raise or lower the signal. In a few lines:
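Human primary bronchial epithelial cells (BE3C system) were dosed with compound and IL-1a measured by ELISA 24 h later. Activity was fitted bidirectionally against DMSO baseline; cytotoxicity was tracked in parallel cultures by SRB total-protein staining.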

Read-out in assay [5]: Monocyte Chemoattractant Protein-1 (MCP1), CCL2 (gene 6347)
Kind of assay: BSK_3C_MCP1: BioMAP Diversity Plus: 3C Assay for Monocyte Chemoattractant Protein-1 (MCP1) Biomarker Activity (AID 2283017). The conditions noted are these: primary human endothelial cells (HUVEC); actives raise or lower the signal. In a few lines:
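ELISA read-out of MCP-1 from human umbilical vein endothelial cell cultures harvested 24 h post-dosing. Gain or loss of signal was fitted relative to DMSO.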

Read-out in assay [6]: Monocyte Chemoattractant Protein-1 (MCP1), CCL2 (gene 6347)
Kind of assay: BSK_4H_MCP1: BioMAP Diversity Plus: 4H Assay for Monocyte Chemoattractant Protein-1 (MCP1) Biomarker Activity (AID 2283018). The note with it: primary human endothelial cells (HUVEC); actives raise or lower the signal. In a few lines: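 Human umbilical vein endothelial cells (4H system) dosed with chemical; MCP-1 measured by ELISA 24 h after dosing. Bidirectional curve fitting against DMSO negative control as baseline; parallel SRB total-protein staining tracks overt cytotoxicity.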

Read-out in assay [7]: Human Leukocyte Antigen - DR isotype (HLADR), HLA-DRA (gene 3122)
In words: BSK_3C_HLADR: BioMAP Diversity Plus: 3C Assay for Human Leukocyte Antigen - DR isotype (HLADR) Biomarker Activity (AID 2283019). The conditions noted are these: primary human endothelial cells (HUVEC); actives raise or lower the signal. In a few lines: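 ELISA readout of surface HLA-DR on human umbilical vein endothelium, taken 24 h after chemical treatment. Gain- and loss-of-signal were both fitted relative to DMSO.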

Read-out in assay [8]: Interleukin-8 (IL8), CXCL8 (gene 3576)
In words: BSK_3C_IL8: BioMAP Diversity Plus: 3C Assay for Interleukin-8 (IL8) Biomarker Activity (AID 2283020). The conditions noted are these: primary human endothelial cells (HUVEC); actives raise or lower the signal. Summed up:
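Primary human umbilical vein endothelial cells (3C system) were exposed to test chemical for 24 h, then IL-8 was quantified by ELISA. Responses were fitted bidirectionally against DMSO vehicle as baseline.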

Read-out in assay [9]: Monokine induced gamma interferon (MIG), CXCL9 (gene 4283)
Kind of assay: BSK_3C_MIG: BioMAP Diversity Plus: 3C Assay for Monokine induced gamma interferon (MIG) Biomarker Activity (AID 2283021). The conditions noted are these: primary human endothelial cells (HUVEC); actives raise or lower the signal. In a few lines:
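Primary human umbilical vein endothelial cells in the 3C system were exposed to chemical for 24 h, after which MIG was quantified by ELISA. Activity was fitted bidirectionally against DMSO as negative control and baseline.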

Assay [10] concerns the target human Vitamin D Receptor (VDR), VDR (gene 7421) (UniProt P11473). In words: ATG_VDR_TRANS: Attagene TRANS-FACTORIAL HepG2 Assay for human Vitamin D Receptor (VDR) (AID 2283022; active means hit-call score of the fitted dose curve at least 0.9, where 1 is the maximum). Summed up:
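Steps: transfect HepG2 with GAL4-UAS-driven reporter constructs; dose compounds 24 h; isolate RNA, reverse-transcribe, PCR-amplify with 6-FAM-labelled primer extension and HpaI digestion; quantify fragments by capillary electrophoresis relative to DMSO.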

Assay [11] can be described thus: BSK_3C_SRB: Viability Assessment in the BioMAP Diversity Plus: 3C Assay (AID 2283023).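 Further: fitted both ways against DMSO so a hit may be signal rise or drop.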 The note with it: primary human endothelial cells (HUVEC). In a few lines: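 Absorbance at 560 nm of sulforhodamine B-stained (0.1%) total protein served as a cytotoxicity readout in human umbilical vein endothelial cells, 24 h after chemical treatment. Signal was fitted bidirectionally relative to DMSO.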

Read-out in assay [12]: Matrix Metallopeptidase 1 (MMP1), MMP1 (gene 4312)
Kind of assay: BSK_BE3C_MMP1: BioMAP Diversity Plus: BE3C Assay for Matrix Metallopeptidase 1 (MMP1) Biomarker Activity (AID 2283024). The note with it: primary human bronchial epithelial cells; actives raise or lower the signal. In a few lines: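 Primary human bronchial epithelial cells were dosed with test chemicals, and MMP1 levels were measured by ELISA 24 h later. Data were fitted bidirectionally against DMSO as the negative control and activity baseline.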

Read-out in assay [13]: Pselectin, SELP (gene 6403)
In words: BSK_4H_Pselectin: BioMAP Diversity Plus: 4H Assay for Pselectin Biomarker Activity (AID 2283026). The conditions noted are these: primary human endothelial cells (HUVEC); actives raise or lower the signal. In a few lines: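 Primary human umbilical vein endothelial cells were exposed to test chemical for 24 h, then cell-surface P-selectin was quantified by ELISA. Activity was fitted bidirectionally against DMSO as negative control and baseline.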

Assay [14] can be described thus: BSK_4H_SRB: Viability Assessment in the BioMAP Diversity Plus: 4H Assay (AID 2283027).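 Further: cells exposed to compound for 24 h before staining.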 The conditions noted are these: primary human endothelial cells (HUVEC). In a few lines: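 Human umbilical vein endothelial cells were dosed with chemical and, after 24 h, fixed with 10% TCA, stained with 0.1% sulforhodamine B, and read at 560 nm to give total protein as a cytotoxicity measure. Bidirectional fitting relative to DMSO control.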

A short description of assay [15]: BSK_BE3C_SRB: Viability Assessment in the BioMAP Diversity Plus: BE3C Assay (AID 2283028). The note with it: primary human bronchial epithelial cells. In a few lines: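 Cells (human bronchial epithelial, primary) are treated with chemicals, and after 24 h the parallel cultures are fixed in 10% TCA. These are then stained with 0.1% SRB and read at 560 nm. Gain or loss of signal is fitted relative to DMSO.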

Read-out in assay [16]: Thrombomodulin, THBD (gene 7056)
Kind of assay: BSK_3C_Thrombomodulin: BioMAP Diversity Plus: 3C Assay for Thrombomodulin Biomarker Activity (AID 2283029). The conditions noted are these: primary human endothelial cells (HUVEC); actives raise or lower the signal. In a few lines: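 Primary human umbilical vein endothelial cells (3C system) were exposed to chemical for 24 h, then thrombomodulin levels were measured by ELISA. Activity was fitted bidirectionally against the DMSO negative control as baseline.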

Assay [17] addresses human Retinoid X Receptor beta (RXRb), RXRB (gene 6257) (UniProt P28702). Kind of assay: ATG_RXRb_TRANS: Attagene TRANS-FACTORIAL HepG2 Assay for human Retinoid X Receptor beta (RXRb) (AID 2283013; active means hit-call score of the fitted dose curve at least 0.9, where 1 is the maximum). In a few lines: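 HepG2 cells transiently transfected with multiplexed reporter units driven by GAL4-UAS and exogenous chimeric NR-Gal4 proteins; treated 24 h. Reporter mRNA measured by RT-PCR, 6-FAM labelling and capillary electrophoresis; gain-of-signal fitted versus DMSO baseline.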

Read-out in assay [18]: E-selectin (Homo sapiens) (UniProt P16581)
Kind of assay: BSK_3C_Eselectin: BioMAP Diversity Plus: 3C Assay for Eselectin Biomarker Activity (AID 2283015).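 Further: cell surface E-selectin protein quantified by ELISA 24 h after dosing.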 The conditions noted are these: primary human endothelial cells (HUVEC); actives raise or lower the signal. In a few lines: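 ELISA read-out of E-selectin on endothelial monolayers after 24 h chemical treatment. Human umbilical vein primary cells served as the system, with DMSO defining baseline activity for bidirectional fitting.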

The nature of assay [19]: BSK_3C_Vis: BioMAP Diversity Plus: 3C Assay for Morphology Visualization (AID 2283025).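 Further: fitted both ways so gain or loss versus DMSO counts.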 The note with it: primary human endothelial cells (HUVEC). In a few lines:
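Human umbilical vein endothelial cells in the 3C system were imaged by light microscopy 24 h after chemical dosing to record cell morphology. Activity was fitted bidirectionally against DMSO as negative control and baseline; the endpoint serves as a background control.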

Read-out in assay [20]: Urokinase-type plasminogen activator receptor (uPAR), PLAUR (gene 5329)
In words: BSK_4H_uPAR: BioMAP Diversity Plus: 4H Assay for Urokinase-type plasminogen activator receptor (uPAR) Biomarker Activity (AID 2283030). The note with it: primary human endothelial cells (HUVEC); actives raise or lower the signal. In a few lines: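 Cell-surface uPAR ELISA signal, measured 24 h after dosing human umbilical vein endothelial cells, was analyzed with bidirectional fitting relative to DMSO. Parallel SRB staining of total protein tracked overt cytotoxicity.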

human Thyroid Receptor alpha (THRa1), THRA (gene 7067), sequence (P10827 whole entry, looked up, the tested form may be a part): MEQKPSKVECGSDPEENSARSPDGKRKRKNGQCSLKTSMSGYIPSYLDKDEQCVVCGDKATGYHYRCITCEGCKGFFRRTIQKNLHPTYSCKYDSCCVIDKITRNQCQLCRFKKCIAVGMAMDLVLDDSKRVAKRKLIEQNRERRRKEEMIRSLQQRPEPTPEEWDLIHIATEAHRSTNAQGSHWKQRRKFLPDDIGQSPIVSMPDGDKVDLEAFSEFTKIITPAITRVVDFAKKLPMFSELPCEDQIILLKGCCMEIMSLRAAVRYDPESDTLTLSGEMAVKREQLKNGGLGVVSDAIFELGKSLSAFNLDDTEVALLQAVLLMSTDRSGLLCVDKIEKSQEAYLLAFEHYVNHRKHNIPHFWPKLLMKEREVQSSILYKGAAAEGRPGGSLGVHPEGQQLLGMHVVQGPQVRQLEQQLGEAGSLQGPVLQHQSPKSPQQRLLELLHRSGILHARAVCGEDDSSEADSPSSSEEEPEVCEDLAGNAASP
Retinoic acid receptor RXR-alpha (Homo sapiens), sequence (P19793 whole entry, looked up, the tested form may be a part): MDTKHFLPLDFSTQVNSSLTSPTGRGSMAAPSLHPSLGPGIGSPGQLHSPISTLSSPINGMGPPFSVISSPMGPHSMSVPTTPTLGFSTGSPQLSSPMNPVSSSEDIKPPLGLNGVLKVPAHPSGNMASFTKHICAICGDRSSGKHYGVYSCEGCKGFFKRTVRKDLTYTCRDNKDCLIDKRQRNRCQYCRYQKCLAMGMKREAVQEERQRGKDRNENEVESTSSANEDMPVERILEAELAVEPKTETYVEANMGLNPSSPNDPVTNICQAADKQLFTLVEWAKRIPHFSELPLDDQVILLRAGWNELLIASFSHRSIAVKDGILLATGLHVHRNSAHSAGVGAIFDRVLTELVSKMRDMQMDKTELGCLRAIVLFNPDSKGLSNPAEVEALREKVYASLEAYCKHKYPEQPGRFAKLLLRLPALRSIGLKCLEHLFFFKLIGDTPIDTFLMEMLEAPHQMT
human Retinoid X Receptor beta (RXRb), RXRB (gene 6257), sequence (P28702 whole entry, looked up, the tested form may be a part): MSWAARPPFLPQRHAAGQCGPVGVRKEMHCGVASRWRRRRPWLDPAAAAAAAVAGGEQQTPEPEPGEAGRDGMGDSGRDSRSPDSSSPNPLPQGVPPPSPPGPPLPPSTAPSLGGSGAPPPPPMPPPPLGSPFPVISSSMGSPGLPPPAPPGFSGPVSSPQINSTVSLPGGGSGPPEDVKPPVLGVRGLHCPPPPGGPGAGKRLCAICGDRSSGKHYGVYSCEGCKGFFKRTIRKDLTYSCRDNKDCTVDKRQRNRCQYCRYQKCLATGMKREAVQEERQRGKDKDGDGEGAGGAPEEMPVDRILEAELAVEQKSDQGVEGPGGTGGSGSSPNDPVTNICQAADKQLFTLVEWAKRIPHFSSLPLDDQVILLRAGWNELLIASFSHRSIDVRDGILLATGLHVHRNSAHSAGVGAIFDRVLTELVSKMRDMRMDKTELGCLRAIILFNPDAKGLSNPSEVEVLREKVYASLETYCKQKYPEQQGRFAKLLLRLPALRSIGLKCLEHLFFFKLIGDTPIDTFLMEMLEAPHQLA
human Vitamin D Receptor (VDR), VDR (gene 7421), sequence (P11473 whole entry, looked up, the tested form may be a part): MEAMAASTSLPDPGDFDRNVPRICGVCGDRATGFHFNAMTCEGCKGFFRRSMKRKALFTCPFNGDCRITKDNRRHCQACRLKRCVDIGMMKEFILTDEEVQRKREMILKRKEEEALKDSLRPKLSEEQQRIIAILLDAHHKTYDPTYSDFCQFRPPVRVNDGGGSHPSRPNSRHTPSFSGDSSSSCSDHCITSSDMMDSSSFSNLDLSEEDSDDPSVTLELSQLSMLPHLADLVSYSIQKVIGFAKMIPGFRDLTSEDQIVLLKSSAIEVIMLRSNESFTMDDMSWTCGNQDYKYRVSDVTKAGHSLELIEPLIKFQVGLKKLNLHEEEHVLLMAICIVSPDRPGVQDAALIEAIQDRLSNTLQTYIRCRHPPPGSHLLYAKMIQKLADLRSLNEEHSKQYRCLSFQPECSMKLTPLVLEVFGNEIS
E-selectin (Homo sapiens), sequence (P16581 whole entry, looked up): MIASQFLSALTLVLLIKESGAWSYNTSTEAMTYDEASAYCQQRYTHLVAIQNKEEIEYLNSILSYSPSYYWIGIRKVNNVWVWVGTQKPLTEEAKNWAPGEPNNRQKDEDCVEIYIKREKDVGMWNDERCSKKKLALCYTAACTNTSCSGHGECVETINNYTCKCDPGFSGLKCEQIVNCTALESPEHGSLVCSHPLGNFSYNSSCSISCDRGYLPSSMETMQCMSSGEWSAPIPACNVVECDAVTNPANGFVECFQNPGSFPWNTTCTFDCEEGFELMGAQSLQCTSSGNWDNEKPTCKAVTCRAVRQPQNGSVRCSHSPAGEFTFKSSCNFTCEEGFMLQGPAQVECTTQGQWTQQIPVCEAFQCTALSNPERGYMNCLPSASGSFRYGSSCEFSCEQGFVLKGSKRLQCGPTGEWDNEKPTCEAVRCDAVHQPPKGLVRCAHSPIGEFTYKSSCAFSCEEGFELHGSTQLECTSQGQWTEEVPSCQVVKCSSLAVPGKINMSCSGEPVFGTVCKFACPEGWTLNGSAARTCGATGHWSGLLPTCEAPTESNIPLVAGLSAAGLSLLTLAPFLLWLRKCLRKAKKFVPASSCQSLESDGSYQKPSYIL

For the compound `O=NN1CCCC1`, the call in assay [1] and in assay [2] was inactive.

For the compound `NC(=O)C(F)(F)C(F)(F)F`, the call in assay [1], in assay [3], in assay [2], in assay [4], in assay [5] and in assay [6] was inactive. Further, the outcome in assay [7], in assay [8], in [9], in assay [10], in assay [11] and in [12] was inactive. The outcome in assay [13], in assay [14], in assay [15] and in [16] was inactive.

On to `COP(N)(=S)OC`, for which the outcome in assay [1], in [3], in assay [17], in [18], in assay [4] and in assay [5] was inactive. Further, the outcome in assay [6], in assay [7], in [8], in [9], in assay [10] and in assay [11] was inactive. The result in assay [12], in [19], in assay [13], in assay [14], in assay [15] and in [16] was inactive. The outcome in assay [20] was inactive.

Consider `O=C(O)C(F)(OC(F)(F)C(F)(F)C(F)(F)F)C(F)(F)F` (centres undefined), for which the result in assay [1], in [17], in assay [2], in assay [4], in assay [5] and in assay [6] was inactive. For the same compound, the outcome in [7], in [8], in assay [9], in assay [10], in assay [11] and in assay [12] was inactive. The outcome in assay [13], in assay [14], in assay [15], in assay [16] and in assay [20] was inactive. In addition, the AC50 in assay [5] was 49.3 µM (active); in [8], 5.95 µM (active); in [12], 10.7 µM (active).

Consider `[N-]=[N+]=[N-]`, for which the result in assay [1], in assay [2], in [18], in assay [4], in assay [5] and in assay [6] was inactive. The outcome in assay [7], in assay [8], in assay [9], in [11], in assay [12] and in assay [19] was inactive. In addition, the result in assay [13], in [14], in assay [15], in [16] and in assay [20] was inactive.

Take `Nc1ccc2ccccc2c1`: the outcome in assay [1], in [3], in assay [2], in assay [4], in [5] and in assay [6] was inactive. Also, the outcome in assay [7], in assay [8], in [9], in assay [11], in [19] and in [13] was inactive. Besides, the result in [14], in assay [15] and in [16] was inactive. In addition, the AC50 in assay [12] was 2.92 µM (active).

On to `O=C(O)C(F)(F)OC(F)(F)C(F)(F)OC(F)(F)F`, for which the result in assay [1], in assay [3], in assay [17], in assay [2], in assay [4] and in assay [5] was inactive. For the same compound, the result in assay [6], in assay [7], in assay [8], in assay [9], in [10] and in assay [11] was inactive. Moreover, the outcome in [12], in assay [13], in [14], in [15], in assay [16] and in assay [20] was inactive.

`O=c1[nH]c2ccccc2c(=O)o1`: the compound was classed as inactive in [1].

The values are drawn from PubChem BioAssay (EPA / NIEHS).
